PubChem BioAssay AID1159580 (chemical genetic matrix, 2015)
Screen size: about 5,500 compounds; about 2,000 (36%) were called active. Inconclusive results (about 18%) are left out. Cut-off read from the data, not from the text of the source: active = normalized growth mostly below about 0.91 (no sharp cut-off); inconclusive = no clear call, values can overlap the other calls; inactive = mostly above about 0.92. The list shows a part of the results.

Assay: chemical genetic growth profiling, strain panel (AID 1159580);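 note: tested at 20 µM; growth read once vehicle control cultures reached saturation at 30 °C; 1 = growth at the plate median or of vehicle wells; lower values mean less growth of the strain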
Conditions: growth OD
[1] = S. cerevisiae deletion strains, locus YDL101C, strain DUN1, stronger effect = lower value
[2] = S. cerevisiae deletion strains, locus YHR030C, strain SLT2, stronger effect = lower value
[3] = S. cerevisiae deletion strains, locus YBR229C, strain ROT2, stronger effect = lower value
[4] = S. cerevisiae deletion strains, locus YDR150W, strain NUM1, stronger effect = lower value
[5] = S. cerevisiae deletion strains, locus YEL061C, strain CIN8, stronger effect = lower value
[6] = S. cerevisiae deletion strains, locus YGR078C, strain PAC10, stronger effect = lower value
[7] = S. cerevisiae deletion strains, locus YHR087W, strain rtc3, stronger effect = lower value
[8] = S. cerevisiae deletion strains, locus YJL187C, strain SWE1, stronger effect = lower value
[9] = S. cerevisiae deletion strains, locus YJR043C, strain POL32, stronger effect = lower value
[10] = S. cerevisiae deletion strains, locus YJR075W, strain HOC1, stronger effect = lower value
[11] = S. cerevisiae deletion strains, locus YKL190W, strain CNB1, stronger effect = lower value
[12] = S. cerevisiae deletion strains, locus YLR039C, strain RIC1, stronger effect = lower value
[13] = S. cerevisiae deletion strains, locus YLR058C, strain SHM2 (second series), stronger effect = lower value
[14] = S. cerevisiae deletion strains, locus YLR085C, strain ARP6, stronger effect = lower value
[15] = S. cerevisiae deletion strains, locus YLR262C, strain YPT6, stronger effect = lower value
[16] = S. cerevisiae deletion strains, locus YML094W, strain GIM5, stronger effect = lower value
[17] = S. cerevisiae deletion strains, locus YMR219W, strain ESC1, stronger effect = lower value
[18] = S. cerevisiae deletion strains, locus YMR263W, strain SAP30, stronger effect = lower value
[19] = S. cerevisiae deletion strains, locus YNL153C, strain GIM3, stronger effect = lower value
[20] = S. cerevisiae deletion strains, locus YNL298W, strain CLA4 (second series), stronger effect = lower value
[21] = S. cerevisiae deletion strains, locus YNL322C, strain KRE1, stronger effect = lower value
[22] = S. cerevisiae deletion strains, locus YNR030W, strain Alg12, stronger effect = lower value
[23] = S. cerevisiae deletion strains, locus YPL055C, strain LGE1, stronger effect = lower value
[24] = S. cerevisiae deletion strains, locus YPL241C, strain CIN2, stronger effect = lower value
[25] = S. cerevisiae deletion strains, locus YPR135W, strain CTF4, stronger effect = lower value

Measured: normalized growth

CCOC(=O)c1cnc(-c2ccccn2)[nH]c1=O
inactive: S. cerevisiae deletion strains, locus YAR019C, strain CDC15, stronger effect = lower value 0.933 | S. cerevisiae deletion strains, locus YBL105C, strain PKC1, stronger effect = lower value 0.955 | S. cerevisiae deletion strains, locus YBR135W, strain CKS1, stronger effect = lower value 0.932 | S. cerevisiae deletion strains, locus YBR136W, strain MEC1, stronger effect = lower value 0.94 | S. cerevisiae deletion strains, locus YBR160W, strain CDC28, stronger effect = lower value 0.934 | S. cerevisiae deletion strains, locus YDL017W, strain CDC7, stronger effect = lower value 0.957 | S. cerevisiae deletion strains, locus YDL028C, strain MPS1, stronger effect = lower value 0.94 | [1] 0.955 | S. cerevisiae deletion strains, locus YDL108W, strain KIN28, stronger effect = lower value 0.943 | S. cerevisiae deletion strains, locus YDL132W, strain cdc53, stronger effect = lower value 0.948 | S. cerevisiae deletion strains, locus YDL214C, strain PRR2, stronger effect = lower value 0.825 | S. cerevisiae deletion strains, locus YDR052C, strain DBF4, stronger effect = lower value 0.952 | S. cerevisiae deletion strains, locus YDR054C, strain cdc34, stronger effect = lower value 0.899 | S. cerevisiae deletion strains, locus YDR226W, strain ADK1, stronger effect = lower value 0.935 | S. cerevisiae deletion strains, locus YDR477W, strain SNF1, stronger effect = lower value 0.85 | S. cerevisiae deletion strains, locus YER133W, strain GLC7, stronger effect = lower value 0.856 | S. cerevisiae deletion strains, locus YFL009W, strain cdc4, stronger effect = lower value 0.907 | S. cerevisiae deletion strains, locus YFL029C, strain CAK1, stronger effect = lower value 0.932 | S. cerevisiae deletion strains, locus YFR003C, strain YPI1, stronger effect = lower value 0.947 | S. cerevisiae deletion strains, locus YFR019W, strain FAB1, stronger effect = lower value 0.819 | S. cerevisiae deletion strains, locus YFR028C, strain CDC14, stronger effect = lower value 0.937 | S. cerevisiae deletion strains, locus YGR040W, strain KSS1, stronger effect = lower value 0.866 | S. cerevisiae deletion strains, locus YGR052W, strain FMP48, stronger effect = lower value 0.69 | S. cerevisiae deletion strains, locus YGR092W, strain DBF2, stronger effect = lower value 0.638 | S. cerevisiae deletion strains, locus YHR082C, strain KSP1, stronger effect = lower value 0.839 | S. cerevisiae deletion strains, locus YHR205W, strain SCH9, stronger effect = lower value 0.965 | S. cerevisiae deletion strains, locus YIL147C, strain SLN1, stronger effect = lower value 0.935 | S. cerevisiae deletion strains, locus YJL128C, strain PBS2, stronger effect = lower value 1.01 | S. cerevisiae deletion strains, locus YJL157C, strain FAR1, stronger effect = lower value 0.743 | S. cerevisiae deletion strains, locus YJR016C, strain ILV3, stronger effect = lower value 0.934 | S. cerevisiae deletion strains, locus YJR066W, strain TOR1 (second series), stronger effect = lower value 0.741 | S. cerevisiae deletion strains, locus YJR066W, strain TOR1, stronger effect = lower value 0.652 | S. cerevisiae deletion strains, locus YKL048C, strain ELM1, stronger effect = lower value 0.927 | S. cerevisiae deletion strains, locus YKL067W, strain YNK1, stronger effect = lower value 0.818 | S. cerevisiae deletion strains, locus YKL101W, strain HSL1, stronger effect = lower value 0.871 | S. cerevisiae deletion strains, locus YKL193C, strain SDS22, stronger effect = lower value 0.917 | S. cerevisiae deletion strains, locus YKL203C, strain TOR2, stronger effect = lower value 0.901 | S. cerevisiae deletion strains, locus YLR133W, strain CKI1, stronger effect = lower value 0.834 | S. cerevisiae deletion strains, locus YLR403W, strain SFP1, stronger effect = lower value 0.785 | S. cerevisiae deletion strains, locus YML070W, strain DAK1, stronger effect = lower value 0.744 | S. cerevisiae deletion strains, locus YMR001C, strain CDC5, stronger effect = lower value 0.934 | S. cerevisiae deletion strains, locus YMR205C, strain PFK2 (second series), stronger effect = lower value 0.848 | S. cerevisiae deletion strains, locus YMR277W, strain FCP1, stronger effect = lower value 0.922 | S. cerevisiae deletion strains, locus YNL006W, strain LST8, stronger effect = lower value 0.966 | S. cerevisiae deletion strains, locus YNL020C, strain ARK1, stronger effect = lower value 0.833 | S. cerevisiae deletion strains, locus YNL161W, strain CBK1, stronger effect = lower value 0.933 | S. cerevisiae deletion strains, locus YNL183C, strain NPR1, stronger effect = lower value 0.603 | S. cerevisiae deletion strains, locus YNL207W, strain RIO2, stronger effect = lower value 0.926 | S. cerevisiae deletion strains, locus YNL222W, strain SSU72, stronger effect = lower value 0.921 | S. cerevisiae deletion strains, locus YNL307C, strain MCK1 (second series), stronger effect = lower value 0.759 | S. cerevisiae deletion strains, locus YOL078W, strain AVO1, stronger effect = lower value 0.92 | S. cerevisiae deletion strains, locus YOL136C, strain PFK27, stronger effect = lower value 0.752 | S. cerevisiae deletion strains, locus YOR061W, strain CKA2, stronger effect = lower value 0.835 | S. cerevisiae deletion strains, locus YOR119C, strain RIO1, stronger effect = lower value 0.863 | S. cerevisiae deletion strains, locus YOR329C, strain SCD5, stronger effect = lower value 0.948 | S. cerevisiae deletion strains, locus YPL031C, strain PHO85, stronger effect = lower value 0.82 | S. cerevisiae deletion strains, locus YPL153C, strain RAD53, stronger effect = lower value 0.759 | S. cerevisiae deletion strains, locus YPL204W, strain HRR25, stronger effect = lower value 0.773 | S. cerevisiae deletion strains, locus YPL209C, strain IPL1, stronger effect = lower value 0.946 | S. cerevisiae deletion strains, locus YPR025C, strain CCL1, stronger effect = lower value 0.953 | S. cerevisiae deletion strains, locus YPR106W, strain ISR1, stronger effect = lower value 0.944 | S. cerevisiae deletion strains, locus YPR111W, strain DBF20, stronger effect = lower value 0.939 | S. cerevisiae deletion strains, strain NNK1, stronger effect = lower value 0.932 | S. cerevisiae deletion strains, strain TSCII, stronger effect = lower value 0.916
active: S. cerevisiae deletion strains, locus YER123W, strain YCK3, stronger effect = lower value 0.453 | [2] 0.734 | S. cerevisiae deletion strains, locus YHR079C, strain IRE1, stronger effect = lower value 0.426 | S. cerevisiae deletion strains, locus YJL095W, strain BCK1, stronger effect = lower value 0.432 | S. cerevisiae deletion strains, locus YLR113W, strain HOG1, stronger effect = lower value 0.487 | S. cerevisiae deletion strains, locus YOR231W, strain MKK1, stronger effect = lower value 0.413 | S. cerevisiae deletion strains, locus YPL256C, strain CLN2, stronger effect = lower value 0.464

CCOC(=O)c1cnc(SCC(=O)c2ccc(Cl)cc2Cl)[nH]1
inactive: S. cerevisiae deletion strains, locus YAL013W, strain DEP1, stronger effect = lower value 1 | [3] 1 | [1] 1 | [4] 1.02 | [5] 1.03 | [6] 1.02 | [2] 0.936 | [7] 1.01 | [8] 1.03 | [9] 0.999 | [10] 1 | [11] 0.993 | [12] 0.934 | [13] 1.01 | [14] 1.06 | [15] 0.914 | [16] 1.01 | [17] 1.01 | [18] 0.938 | [19] 1 | [20] 1.04 | [21] 1.01 | [22] 0.988 | [23] 1.08 | [24] 1.01 | [25] 0.851

CCOC(=O)c1c[nH]c2c(F)cccc2c1=O
inactive: [3] 1 | S. cerevisiae deletion strains, locus YCL061C, strain MRC1, stronger effect = lower value 0.985 | [1] 0.963 | [4] 0.963 | [5] 1.04 | [6] 0.982 | [2] 1.03 | [7] 1.02 | [8] 1.01 | [9] 0.988 | [10] 0.973 | [11] 0.993 | [12] 1.06 | [13] 1.01 | [14] 1.03 | [15] 1.04 | [16] 1.02 | [17] 0.997 | [18] 1.01 | [19] 0.973 | [20] 0.981 | [21] 0.996 | [22] 0.978 | [23] 1.02 | [24] 0.962 | [25] 0.985 | S. cerevisiae strains, strain wild type, stronger effect = lower value 0.989
